PfHsp40 yeast – compounds rescuing yeast from Plasmodium falciparum HSP40 toxicity; S. cerevisiae expressing PfHsp40, growth rescue, ATP luminescence; growth rescue, % at 12.5 µM; actives 0.68% (n = 340,000); in the data active = growth rescue above about 28%, passing the limit was not always enough;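 also: yeast W303a lacking pdr1 and pdr3 grown in galactose medium; growth measured after three days at 30 °C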
CCHF vOTU inh – blocks the CCHF virus ovarian tumor domain protease | actives 0.55% (n = 370,000) | inhibition, % at 11.5 µM | CCHFV vOTU protease, Pep-AMC fluorescence; in the data active = inhibition above about 30%; also: 0% = vehicle wells with enzyme and 100% = no enzyme wells
RN4220 kill – kills Staphylococcus aureus RN4220; inhibition, % (no concentration beside the values); AID 1259311; S. aureus RN4220 growth, OD600, 16 h; actives 0.33% (n = 330,000); in the data active = inhibition above about 85%;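 also: plate controls were untreated cells for no effect and reference antibiotic for full effect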
PrPC TRFRET – cell surface PrPC inhibition, primary TR-FRET screen. P04156. TR-FRET read-out. inhibition, % at 13.8 µM. actives 0.43% (n = 370,000). AID 720596; in the data active = inhibition above about 24%; also: 0% = median of the test wells and 100% = reference compound wells
ugtP null kill – growth inhibition of S. aureus ugtP deletion strain; S. aureus RN4220 ugtP deletion, OD600 growth, 16 h; growth inhibition, % (concentration not given with the values); AID 1259309; actives 0.54% (n = 330,000); in the data active = growth inhibition above about 68%;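 also: plate controls were untreated wells for no effect and antibiotic for full effect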
PrP 5UTR inh – suppresses PrP 5' UTR mRNA reporter expression; cell-based PrP 5' UTR mRNA reporter, plate reader; inhibition, % (concentration not given with the values); actives 0.35% (n = 340,000); AID 488862; in the data active = inhibition above about 52%; also: 0 = median of the neutral control wells
PrPC TRFRET cf – cell surface PrPC inhibition, TR-FRET confirmation; AID 743200; inhibition, % at 13.8 µM; cell surface PrPC level; shares compounds with PrPC TRFRET; actives 65% (n = 1,500); in the data active = inhibition above about 25%
LD9 tox – counter-screen for PrPc inhibitors: cytotoxicity in LD9 cells; luminescence viability; shares compounds with PrPC TRFRET; actives 29% (n = 1,500); inhibition, % at 13.8 µM; AID 743201; in the data active = inhibition above about 9.5%
The depositor's hits bear a star; . = not tested or not shown. Compounds with a hit are over-represented: about 2.1% of the library has one in this group of screens.

SMILES	PfHsp40 yeast	CCHF vOTU inh	RN4220 kill	PrPC TRFRET	ugtP null kill	PrP 5UTR inh	PrPC TRFRET cf	LD9 tox
Cc1sc2ncnc(SCC(=O)Nc3cccc(S(N)(=O)=O)c3)c2c1C	0.3	3.7	-3.1	27.8*	9.3	-6.0	44.4*	-8.3
CCOC(=O)c1c(NC(=O)C=CC(=O)O)sc(C)c1-c1ccccc1	.	.	21.4	.	14.8	.	.	.
Cc1cc(NC(=O)CSc2nc3cc(Cl)ccc3o2)no1	-0.6	9.3	3.1	3.0	0.5	-17.4	.	.
CCOC(=O)c1cc(C)sc1N=CC1=C(O)CCCC1=O	.	.	-0.7	.	0.4	.	.	.
COc1ccc(-c2cc(CNc3nc(NC(C)C)nc4cc(-c5ccccc5)sc34)on2)cc1	.	11.4	.	25.4*	.	.	40.2*	7.4
N#CC(C#N)=C(Nc1ccc(F)cc1)SCc1cccc(F)c1	-2.5	2.9	98.9*	28.2*	98.3*	-4.2	33.2*	34.6*
COc1ccc(NC(=O)c2cc(-c3cc(Cl)ccc3OC)n[nH]2)c(OC)c1	.	19.7	.	28.4*	.	.	19.1	1.4
Cc1ccc(S(=O)(=O)NN2C(=O)/C(=C\c3ccc(Cl)cc3)SC2=S)cc1	-0.7	-14.1	83.0	-0.3	76.1	-21.6	.	.
CCc1nc2c(OCCC3CCCCC3)cccn2c1N(C)C(=O)c1cccs1	.	15.8	.	27.5*	.	.	17.3	-11.7
Oc1c(Cl)cc(Cl)cc1C=NNC(=S)NC1CC2C=CC1C2 (stereo not drawn)	.	.	-0.7	.	-30.2	.	.	.
CCCCC(=O)N(C)c1c(CC)nc2c(OCC3CCCCC3)cccn12	.	20.6	.	31.0*	.	.	17.6	-8.8
COc1ccc(CC(=O)NC(c2ccccc2)c2ccc(C)cc2)c(OC)c1 (stereo not drawn)	-0.1	11.7	-0.3	29.9*	7.7	-26.3	27.8*	-9.0
CCN1C(=O)C2C(c3ccc(-c4ccc5c(c4)OCO5)cc3)N[C@@](Cc3ccccc3)(C(=O)OC)C2C1=O (stereo partly drawn)	.	.	3.3	.	3.8	.	.	.
COc1ccc(Cl)cc1-c1n[nH]c(=S)o1	1.4	20.8	9.9	68.9*	-2.0	-19.6	84.5*	-0.6
COc1ccc(CNC(=O)C=Cc2ccc3[nH]cc(CCN(C)C)c3c2)cc1	.	.	7.5	.	4.8	.	.	.
CC(C)(C)OC(=O)CC1CC=CCC(CC(=O)N(CCO)Cc2ccccc2)C(=O)NC(Cc2ccccc2)COC1=O (stereo not drawn)	.	.	4.9	.	8.8	.	.	.
CC(=O)c1cccc(NS(=O)(=O)c2ccc(-c3cnc(C4CC4)o3)cc2)c1	2.9	10.2	5.1	30.2*	2.5	-42.4	21.7	19.0*
COc1ccc2sc(-c3ccccc3OC)c(C#Cc3cncn3C)c2c1	5.3	2.7	65.6	-18.2	75.8	-3.5	.	.
Cn1ncc(C#N)c1N=CN1CCCC1	.	.	1.1	.	-1.7	.	.	.
CCOc1cc(C(=S)N2CCCC2)ccc1OCc1ccccc1	2.3	2.6	8.1	26.7*	9.9	15.6	7.0	-4.8
COCCn1c(SCC(=O)Nc2cccc(NC(C)=O)c2)nc2c([nH]c3ccccc32)c1=O	0.2	11.6	2.1	28.6*	-0.2	-11.2	10.4	0.7
O=C1N=C(N2CCCC2C(=O)O)SC1=Cc1ccco1 (stereo not drawn)	.	.	1.3	.	-6.4	.	.	.
N#Cc1c(N2CCSCC2)nsc1-c1ccccc1Cl	3.0	19.2	6.3	26.7*	42.8	-19.9	22.8	-6.9
COc1ccc(CNC(=O)Cn2ncn3c(cc4ccccc43)c2=O)cc1	-0.7	-14.7	4.6	3.1	15.6	-14.1	.	.
CC(C(=O)N1CCc2ccccc21)N1CCN(S(=O)(=O)c2ccc(C(F)(F)F)cc2)CC1 (stereo not drawn)	3.6	22.1	-3.5	-0.3	7.3	-26.1	.	.
SMILES	PfHsp40 yeast	CCHF vOTU inh	RN4220 kill	PrPC TRFRET	ugtP null kill	PrP 5UTR inh	PrPC TRFRET cf	LD9 tox
Cc1sc2ncnc(Sc3ccccc3C(=O)Nc3ccc(Br)cc3)c2c1C	2.5	12.0	17.9	25.2*	-11.7	-25.3	30.6*	-2.5
O=C1NC(Cc2ccccc2)C(=O)Nc2ccc(Br)cc21 (stereo not drawn)	0.0	-12.9	5.8	25.5*	8.0	-53.9	18.1	-4.1
Cc1ccc(S(=O)(=O)N2CCN(CC(O)c3ccccc3)CC2)cc1C (stereo not drawn)	-1.0	-0.5	-0.5	56.9*	-4.1	-27.7	6.1	-5.0
O=S(=O)(NN=Cc1ccc2c(c1)OCO2)c1ccc(Br)cc1	.	.	3.9	.	6.4	.	.	.
COc1cc(NC(=O)c2cccc3c(-c4cccnc4)coc23)cc(OC)c1OC	.	-4.3	.	30.4*	.	.	25.0*	42.6*
Cc1c(CC(=O)O)c(=O)oc2c(C)c3occ(-c4ccccc4)c3cc12	-1.0	9.5	4.9	28.2*	7.5	-16.8	19.1	-1.6
CCc1ccc(Nc2cc(C)nc3ncnn23)cc1	0.2	8.6	6.9	-3.5	10.4	12.8	.	.
Cc1ccc(C2C3C(=O)N(C)C(=O)C3[C@]3(C)C(=O)N(Cc4ccccn4)CC(=O)N23)o1 (stereo partly drawn)	.	.	5.5	.	-3.1	.	.	.
C/C=C(/C)C(=O)Nc1cccc(C2=NOC3(C2)C[C@@H](C(N)=O)N(C(=O)[C@H]2CCC(=O)N2)C3)c1 (stereo partly drawn)	-0.4	7.8	.	1.8	.	-13.5	.	.
CC(NC(=O)c1cc(COc2ccc3ncccc3c2)on1)c1ccc(F)cc1 (stereo not drawn)	-0.6	1.7	-0.1	32.8*	6.2	-1.4	34.3*	11.4*
COC(=O)C1=C(c2cccc(OCc3ccccc3)c2)CC2CCC1N2C(=O)NCCOc1ccccc1Cl (stereo not drawn)	.	.	-9.4	.	5.2	.	.	.
CCCc1nc(SCC(=O)NNC(=O)C2CCCCC2)c2ccccc2n1	-0.9	-10.9	1.1	41.3*	1.4	-23.4	110.1*	-3.2
CC(=O)CSc1nc(-c2cccs2)c(C#N)c(=O)[nH]1	-0.4	-3.9	3.5	91.0*	-7.5	-10.2	98.6*	-4.5
CC(Sc1ncnc2ccccc12)C(=O)Nc1ccc2c(c1)OCCO2 (stereo not drawn)	0.3	-9.3	2.0	43.4*	-0.2	-7.9	27.5*	4.1
COc1ccc2c(c1)CCC1C2CC[C@]2(C)C(C(=O)O)CC12 (stereo partly drawn)	.	.	3.0	.	3.6	.	.	.
Cc1cc(C)c(S(=O)(=O)NCc2ccncc2)c(C)c1	-2.2	5.3	1.5	40.4*	-5.1	-11.0	34.6*	5.9
NC(=O)C1CCN(C(=O)c2ccc3nc(-c4ccccc4)c(-c4ccccc4)nc3c2)CC1	-0.1	-72.5	3.6	47.0*	7.6	-6.8	53.1*	-1.8
O=C(COC(=O)c1ccc(N2CCOCC2)c([N+](=O)[O-])c1)Nc1ccc2c(c1)OCO2	-1.1	-0.8	4.7	-10.0	6.5	-58.8	.	.
O=C(Nc1nc(-c2ccccn2)cs1)c1ccccc1-n1cnnn1	-1.3	5.9	7.2	27.8*	4.9	26.3	27.2*	19.5*

Screening data (PubChem)
